gsp antag: antagonists of gsp mutant (McCune-Albright syndrome). 340,000 tested, 0.4% active. gsp-mutant cells, cAMP HTRF, 30 min. Potency, µM (top dose mostly 76.9 µM), without a hit: top-dose activity change, negative = inhibition, most hits filed as inhibitors; calls by dose curve; cell line not stated here;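 note: intracellular cAMP measured with PDE inhibitor Ro 20-1724 present during compound exposure; potency is the fitted concentration of half-maximal effect; % is set by controls: 0 for no effect and ±100 for the full control effect; nearly all actives have a fitted effect of over 65% in size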
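Measurement of cellular cAMP by homogeneous time-resolved fluorescence following a 30 min compound exposure at 37C. The PDE inhibitor […] was present throughout; the assay buffer was DPBS with 0.05% BSA and 0.005% Tween 20.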
BRCA1 expr act: increases BRCA1 expression; MCF7-BRCA1-FFLuc reporter, luminescence, 48 h; response scale: scaled: vehicle 0%, 10 µM genistein 100%; Potency, µM (titrated, usually from 46.1 µM), inactives show at the top dose activation, actives largely listed as activators; 380,000 tested, 1.1% active; note: potency is the fitted concentration of half-maximal effect; nearly all actives have a fitted effect of over 80% in size
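MCF7-BRCA1-FFLuc, 2000 cells/well; 2 h attach, 37 °C/5% CO2; compound 48 h; luciferase substrate 15 min; luminescence end-point. Norm. to genistein 10 microM max activation and DMSO; concentration-response curves fitted.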
IL-2 act: activates IL-2 in a cell-based reporter assay; activation, % (series mostly up to about 46 µM); 360,000 tested, 0.065% active; IL-2 activation reporter assay, cell-based qHTS; stimulated with anti-CD3/CD4/CD28 beads; in transgenic mouse T cells; in the data active = activation above about 50%; inconclusive = mostly about 30% to 49%; note: 0% is about no effect
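EGFP and DsRed fluorescence is measured by plate cytometry in unstimulated transgenic mouse T cells exposed to compound for 60 minutes, then stimulated 18 hours at 37 degrees C with anti-CD3/anti-CD4 beads plus anti-CD28.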
gsp ag: activates gsp, the McCune-Albright syndrome mutation; gsp mutant cells, cAMP HTRF, 30 min; Potency, µM (series often up to 76.9 µM), for inactives: top-dose activation (cAMP increase), hits mostly activators; 340,000 tested, 0.13% active; AID 624287; active = well fitted activation curve with a large enough effect; inconclusive = small, poorly fitted or top-dose-only effect, or another doubt; inactive = no such curve, though single readings can be large or run the other way; cell line not stated here;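 note: phosphodiesterase inhibitor Ro 20-1724 added with compounds to block cAMP breakdown; potency is the fitted concentration of half-maximal effect; nearly all actives have a fitted effect of over 60% in size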
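Cells stably selected in G418 were plated at 2000/well, grown 16-24 hr, then given compounds in DMSO with the PDE inhibitor […] (300 uM solution added) for 30 min at 37C; cAMP was read by HTRF.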
IDH1 R132H inh: inhibitors of human mutant IDH1 R132H; O75874; IDH1-R132H enzyme, NADPH consumption, diaphorase/resazurin fluorescence; Potency, µM (series often up to 76.6 µM), for inactives: at the top dose activity change, negative = inhibition, most hits filed as inhibitors; 390,000 tested, 0.093% active; AID 602179; note: potency is the fitted concentration of half-maximal effect; % is set by controls: 0 for no effect and ±100 for the full control effect; nearly all actives have a fitted effect of over 65% in size
Target sequence (O75874 whole entry R132H, stated change not applied): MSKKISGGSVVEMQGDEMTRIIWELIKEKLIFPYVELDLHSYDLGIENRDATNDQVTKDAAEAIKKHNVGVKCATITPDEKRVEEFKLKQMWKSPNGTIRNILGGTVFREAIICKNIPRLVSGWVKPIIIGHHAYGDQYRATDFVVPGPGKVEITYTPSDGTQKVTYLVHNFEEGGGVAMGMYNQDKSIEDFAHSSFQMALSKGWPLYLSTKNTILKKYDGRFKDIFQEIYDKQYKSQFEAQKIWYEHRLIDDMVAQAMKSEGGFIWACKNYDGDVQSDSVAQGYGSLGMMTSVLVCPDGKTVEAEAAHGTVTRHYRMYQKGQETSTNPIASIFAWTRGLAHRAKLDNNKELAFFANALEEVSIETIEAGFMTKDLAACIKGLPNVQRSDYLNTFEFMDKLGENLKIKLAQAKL
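IDH1-R132H (0.5 ug/mL) preincubated 30 min with compound, then NADPH (0.016 mM) and alpha-KG (2 mM) added; 80 min at RT, pH 7.5. Remaining NADPH coupled via diaphorase/resazurin to fluorescence (540/590 nm); concentration-response curves normalized to no-enzyme control.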
Active calls of the source: *; ? = inconclusive; nt = no result given; [ ] = dose if it differs, or a comment. Hits are enriched below; roughly 1.5% of the tested compounds scored in any of these assays. Unless noted, calls come from the whole dose curve; as a rule, active = well fitted curve in the direction sought with a large enough effect; inconclusive = small, poorly fitted or top-dose-only effect, or another doubt; inactive = no such curve, though single readings can be large; an effect the other way counts as inactive or inconclusive.

SMILES | gsp antag | BRCA1 expr act | IL-2 act | gsp ag | IDH1 R132H inh
O=C1c2ccccc2NC(c2ccccc2O)N1c1ccc(F)cc1 (configuration not stated) | -4% | 4µM* | 0 | -18% | -9%
CCOC(=O)c1nn(-c2ccc3ccccc3c2)cc1O | -7% | 2.8µM* | -4 | 15% | -2%
CCn1cnc2c(=O)oc3ccc(S(=O)(=O)N4CCN(c5cc(C)ccc5C)CC4)cc3c21 | nt | nt | nt | nt | -8%
Cc1ccc(OCc2cc(C(=O)N(C)CCc3ccccn3)no2)cc1C | -3% | 8.9µM* | -3 | ? | 0%
CC(N)=Nc1ccc([N+](=O)[O-])cc1 | 14% | 0% | 1 | 30% | 5%
COc1ccc(C2=NOC(Cn3nc(C(=O)NCc4ccco4)cc3-c3ccccc3)C2)cc1 (configuration not stated) | 32µM* | 0% | 0 | -27% | 7%
O=C(Nc1ccccc1)N1CCC(c2ccccc2)C1 (configuration not stated) | -9% | 3.2µM* | 2 | -46% | -1%
O=C(NC(=S)Nc1cccc2[nH]ncc12)c1ccccc1 | -13% | 10µM* | 3 | 26% | 3%
COc1ccc(C2C(C#N)=C(N)N(N(C)C)C3=C2C(=O)CC(C)(C)C3)cc1 (configuration not stated) | 6% | 2% | 0 | -53% | 0%
COc1ccc2oc(C(=O)C3CC3)c(N)c2c1 | -2% | 6.3µM* | -1 | -53% | 3%
Cc1nc2ccc(NC(=O)CS(=O)(=O)c3ccc(F)cc3)cc2s1 | 2% | 11µM* | -1 | -6% | 1%
Cn1ccs/c1=N\C(=O)Nc1cccc(Cl)c1 | 14% | 3.5µM* | -1 | ? | 12%
Cc1ccc(S(=O)(=O)NC(=O)C2(C)CCN2C(=O)Cc2cccs2)nc1 (configuration not stated) | nt | -7% | 0 | nt | nt
Nc1nc(CSc2ncccn2)nc(Nc2ccccc2)n1 | 10% | 4µM* | -1 | ? | 5%
COc1cccc(-c2cc(C(=O)NCCc3ccc(C)cc3)[nH]n2)c1 | nt | nt | nt | nt | 14%
COc1ccccc1NC(=O)COc1ccccc1C(=O)c1cnn(-c2ccccc2)c1 | ? | 13µM* | -4 | -22% | 8%
O=C(Nc1ccc2c(c1)OCO2)Nc1ccc2c(c1)OCO2 | 21% | ? | 0 | ? | 17%
Cc1cccn2c(=O)c3cc(S(=O)(=O)c4ccc(F)cc4)c(=N)n(Cc4ccco4)c3nc12 | -13% | -2% | 56* | 0% | 0%
Cc1ccc(SCC(=O)OCC(=O)NCCC2=CCCCC2)cc1 | 17% | -18% | -1 | -3% | 6%
CCN(CC)c1ccc(CNc2ccc3c(c2)ncn3CC)cc1 | -7% | -15% | -1 | -26% | -18%
CCC1CCCCN1C(=O)CSc1nnc(-c2cccs2)o1 (configuration not stated) | 0% | 8.9µM* | -2 | 14% | 4%
COCCn1c(C)cc(C(=O)CSc2ccc(NC(C)=O)cc2)c1C | 8% | 7.1µM* | 0 | -6% | -6%
CCNC(=O)/C(C#N)=C/c1c(N2CCOCC2)nc2ccccn2c1=O | -3% | -5% | -1 | 24% | 4%
CCOc1cc(/C=N/NC(=O)c2ccccc2OCc2ccc(F)cc2)ccc1O | 35µM* | -27% | 0 | ? | -7%
CCCCOc1ccc(-c2cn3ccccc3n2)cc1[N+](=O)[O-] | -22% | ? | -3 | -13% | 12%
SMILES | gsp antag | BRCA1 expr act | IL-2 act | gsp ag | IDH1 R132H inh
Cc1cccc(CNC(=O)CN2C(=O)CCCc3ccccc32)c1 | nt | nt | nt | nt | -4%
O=C(Nc1ccc(F)cc1)c1ccccc1 | 6% | 11µM* | -4 | -46% | 1%
Cc1cnc2ccccc2c1/C=C/c1ccc(N)cc1 | nt | -43% | nt | nt | nt
COC(=O)c1c(-c2ccccc2)csc1NC(=O)c1ccco1 | 2% | 5µM* | 1 | -19% | 3%
COC(=O)c1sccc1NC(=O)CN(C)NS(=O)(=O)c1ccc(Cl)cc1 | 8% | -62% | 1 | -8% | 17%
Cc1cc(C)c2nc(N3CCN(C(=O)c4ccco4)CC3)sc2c1 | -6% | 13µM* | 0 | 0%[15.4 µM] | 2%
CCN1C(=O)c2cccc3c(N)ccc(c23)C1=O | -2% | 20% | 15 | ? | 11%
O=C(c1cccc([N+](=O)[O-])c1)n1nc(-c2ccccc2)nc1NCc1ccccc1 | -20% | 10µM* | 2 | 12%[15.4 µM] | -3%
Cc1ccc(NC(=O)c2ccc3c(O)c(S(=O)(=O)c4ccccc4)c(=O)[nH]c3c2)cc1Cl | nt | nt | nt | nt | -13%
CCc1cc2c(=O)n(CC(C)C)cnc2s1 | 7% | 11µM* | -2 | 9% | 3%
O=C(Nc1ccc(SC(F)F)cc1)c1ccc(F)cc1 | -2% | 3.2µM* | 0 | -2% | 4%
CC(=O)c1cccc(OCc2cc(C(=O)NCCC3=CCCCC3)no2)c1 | -12% | 3.2µM* | 1 | ? | 3%
O=C(OCC(=O)N1CCN(c2ccccc2)CC1)C1CCCN1S(=O)(=O)c1ccc(Cl)cc1 (configuration not stated) | -8% | -1% | -4 | -7% | 2%
COc1ccc(C(=O)CSc2ccc3nnc(-c4cccnc4)n3n2)cc1 | -10% | -23% | -2 | 20µM* | -15%
Cc1ccc(-c2nn(-c3ccccc3)cc2/C=C2\SC(=S)N(CC(=O)O)C2=O)cc1 | ? | 0% | 5 | -33% | -13%
COCC(=O)Nc1cccc(-c2nc3cccnc3s2)c1 | nt | nt | nt | nt | 7%
O=C1NC(=S)N/C1=C/c1cccc2ccccc12 | -4% | 13µM* | -4 | 0% | 1%
COc1cc(NC(=O)c2ccccc2)c(OC)cc1Cl | -31% | -50% | 0 | 12% | 2%
COc1cc(OC)c(NS(=O)(=O)c2cc(-c3cnc(C4CC4)o3)ccc2C)cc1Cl | nt | -29% | nt | nt | 10%
O=C(COc1ccc2c(c1)CCC2)N1CCc2ccccc21 | -25% | 10µM* | -3 | 4% | 0%
C[C@@H]1CN([C@H](C)CO)C(=O)CCCn2nncc2CO[C@@H]1CN(C)S(=O)(=O)c1ccc(-n2cccn2)cc1 | nt | -1% | 3 | -2% | -3%
CN(c1ccccc1)c1nc(N)c([N+](=O)[O-])c(NC2CCCCC2)n1 | 50µM* | -5% | -2 | -54% | 9%
Cc1ccc(CN2CC(C(=O)N3CC(C)CC(C)C3)CC2=O)cc1 (configuration not stated) | 4% | 0% | 0 | 11%[15.4 µM] | 7%
COc1cc(NC(=O)COc2cc(O)c3c(c2)OC(C)(C)CC3=O)cc(OC)c1OC | 35µM* | -47% | -1 | nt | -3%
CC1(C)CC(=O)c2sc(NC(=O)CN3CCCCC3)nc2C1 | -7% | -14% | 0 | 0% | 5%
CCc1ccccc1N1CC(C(=O)Nc2cc(S(=O)(=O)N3CCCC3)ccc2Cl)CC1=O (configuration not stated) | -21% | -16% | 0 | -11% | -1%
O=C(NCc1ccco1)C(c1ccccc1)N(CC1CCCO1)C(=O)Cn1nnc2ccccc21 (configuration not stated) | 6% | -24% | 1 | 13% | -1%
COc1ccc(CCNS(=O)(=O)CCNC(=O)c2ccccc2)cc1 | -1% | -24% | 5 | 10% | 2%
